Data reported in the supplement of paper PMC7366291.
Where a name gives a salt, the structure may show the parent alone. ± gives the standard deviation or the standard deviation of the averaged measurements.

Tests used:
Conditions in all cases: 25 µM; exposure: 24-48 hpf
[1] = tested on: Danio rerio Tg(wt1b:EGFP) embryo, pronephros; experiment: glomerular separation, fold change vs DMSO control; higher = glomeruli further apart (abnormal)
Summary of the method: (§1)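 Every feature is expressed as a fold change relative to the averaged DMSO-treated embryos of the same day. The exposure ran from 24 to 48 hpf at 28.5°C, with dechorionated Tg(wt1b:EGFP) zebrafish embryos in HEPES-buffered E3 containing 0.003% PTU, 0.5% DMSO and 25 μM compound. Dorsal pronephros images taken in agarose-filled 96-well plates were reduced to maximum projections, on which 16 reference points were set by hand in Fiji for a macro to compute distances and angles. Values more than 2 SD from the feature mean were not used.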

[2] = tested on: Danio rerio Tg(wt1b:EGFP) embryo, pronephros; experiment: glomerular width (mean of left and right), fold change vs DMSO control; higher = wider glomerulus
Summary of the method: as §1

[3] = tested on: Danio rerio Tg(wt1b:EGFP) embryo, pronephros; experiment: fraction of imaged embryos annotated as normal kidney; higher = less nephrotoxic; extreme values may be limits of the assay
Summary of the method: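 Zebrafish embryos carrying Tg(wt1b:EGFP) were dechorionated and exposed to 25 μM compound (0.5% DMSO) between 24 and 48 hpf at 28.5°C. Their pronephroi were imaged by widefield fluorescence, and each embryo was classed by hand from maximum projections. The measure is the fraction of embryos per treatment falling in the normal-kidney category.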

[4] = tested on: Danio rerio Tg(wt1b:EGFP) embryo, pronephros; experiment: pronephric angle neck segment to proximal convoluted tubule (mean of left and right), fold change vs DMSO control; higher = larger pronephric angle
Summary of the method: as §1

Compound	glomerular separation [1]	glomerular width [2]	fraction of imaged embryos annotated as normal kidney [3]	pronephric angle neck segment [4]
CCOc1ccc(Cc2nccc3cc(OCC)c(OCC)cc23)cc1OCC [Ethaverine hydrochloride]	0.975 ± 0.28	1.1 ± 0.081	0.583	0.989 ± 0.061
C=C(NC(=O)C(=C)NC(=O)c1csc(C2=N[C@@H]3c4csc(n4)[C@H]4NC(=O)c5csc(n5)[C@H]([C@](C)(O)[C@@H](C)O)NC(=O)[C@H]5CSC(=N5)/C(=C/C)NC(=O)[C@H]([C@@H](C)O)NC(=O)c5csc(n5)[C@]3(CC2)NC(=O)[C@H](C)NC(=O)C(=C)NC(=O)[C@H](C)NC(=O)[C@H]([C@@H](C)CC)N[C@@H]2C=Cc3c([C@H](C)O)cc(nc3[C@H]2O)C(=O)O[C@@H]4C)n1)C(N)=O [Thiostrepton]	1.02 ± 0.32	1.02 ± 0.056	0.917	1.01 ± 0.12
O=C(O)CN(CCN(CC(=O)O)CC(=O)O)CCN(CC(=O)O)CC(=O)O [Pentetic acid]	1.23 ± 0.47	0.98 ± 0.017	0.917	0.9888 ± 0.0057
CN(C)CCCSC(=N)N [Dimaprit dihydrochloride]	0.745 ± 0.36	1.05 ± 0.052	0.75	1 ± 0.022
C#CCN(C)Cc1ccccc1 [Pargyline hydrochloride]	1.04 ± 0.29	1.09 ± 0.052	0.833	0.95 ± 0.015
C[C@]12C=CC(=O)C=C1CC[C@@H]1[C@@H]2C(=O)C[C@@]2(C)[C@H]1CC[C@]2(O)C(=O)CO [Prednisone]	1.19 ± 0.48	0.972 ± 0.03	0.833	1.08 ± 0.065
O=C(O)CCC(=O)c1ccc(-c2ccccc2)cc1 [Fenbufen]	6.73 ± 2.4	0.729 ± 0.11	0.0909	1.32 ± 0.18
C[C@H]1NC(=O)NC1=O [Methylhydantoin-5-(D)]	0.867 ± 0.33	0.991 ± 0.011	0.917	1.02 ± 0.02
CC(CN(C)C)C(C)(O)Cc1ccc(Cl)cc1 (configuration not stated) [Clobutinol hydrochloride]	1.4 ± 0.46	0.945 ± 0.026	0.75	0.979 ± 0.034
CN1CCc2cccc3c2[C@H]1Cc1ccc(O)c(O)c1-3 [R(-) Apomorphine hydrochloride hemihydrate]	0.765 ± 0.25	0.954 ± 0.018	0.833	0.933 ± 0.042
CC(C)(C)C(=O)OCOC(=O)[C@@H]1N2C(=O)[C@@H](NC(=O)[C@H](N)c3ccccc3)[C@H]2SC1(C)C [Pivampicillin]	1.14 ± 0.47	1 ± 0.011	1	0.9619 ± 0.0073
O=C(NCC(O)CO)c1c(I)c(C(=O)NCC(O)CO)c(I)c(N(CCO)C(=O)CO)c1I (configuration not stated) [Ioversol]	0.777 ± 0.33	1.07 ± 0.063	0.833	0.9813 ± 0.0048
CN(C)C(=N)NC(=N)N [Metformin hydrochloride]	0.804 ± 0.19	0.93 ± 0.035	0.833	1.08 ± 0.042
CSc1ccc2c(c1)N(CCC1CCCCN1C)c1ccccc1S2 (configuration not stated) [Thioridazine hydrochloride]	1.12 ± 0.33	1.03 ± 0.047	0.75	0.9994 ± 0.0046
CCCCOc1ccc(C(=O)CCN2CCCCC2)cc1 [Dyclonine hydrochloride]	0.982 ± 0.26	1.02 ± 0.071	0.833	1.004 ± 0.0035
CC(C)NCC(O)c1ccc(NS(C)(=O)=O)cc1 (configuration not stated) [Sotalol hydrochloride]	0.82 ± 0.23	1.03 ± 0.062	0.8	1.01 ± 0.043
Nc1ccc(S(=O)(=O)c2ccc(N)cc2)cc1 [Dapsone]	1.08 ± 0.44	1.04 ± 0.077	0.5	1.14 ± 0.042
c1ccc(-c2ccc(C(c3ccccc3)n3ccnc3)cc2)cc1 (configuration not stated) [Bifonazole]	1.24 ± 0.55	0.786 ± 0.019	0.417	1.22 ± 0.14
CN(Cc1cnc2nc(N)nc(N)c2n1)c1ccc(C(=O)N[C@@H](CCC(=O)O)C(=O)O)cc1 (racemic) [Amethopterin (R,S)]	1.29 ± 0.49	0.996 ± 0.022	0.75	1.03 ± 0.036
CCn1cc(C(=O)O)c(=O)c2cnc(N3CCCC3)nc21 [Piromidic acid]	0.725 ± 0.31	0.909 ± 0.021	0.9	1 ± 0.008
Clc1ccc(Cn2c(CN3CCCC3)nc3ccccc32)cc1 [Clemizole hydrochloride]	1.13 ± 0.35	1.03 ± 0.036	0.545	1.02 ± 0.08
CC(=O)Nc1c(I)c(NC(C)=O)c(I)c(C(=O)O)c1I [Diatrizoic acid dihydrate]	1.34 ± 0.56	1.03 ± 0.016	0.583	1.05 ± 0.033
CNC[C@H](O)[C@@H](O)[C@H](O)[C@H](O)CO [Meglumine]	0.734 ± 0.11	1.03 ± 0.061	0.909	1.006 ± 0.0029
